# Assay results reported in the supplement of paper PMC8699584.
# ± gives the standard deviation of the averaged measurements.
# Tests used:
# [1] = tested on: Molm13; test: cell viability relative to DMSO control (bortezomib = 0%); higher = less growth inhibition; settings: 10 nM; 72 h
# In short: (§1)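 Using 384-well plates, a set of 679 approved and investigational compounds was tested once at 10 nM against acute myeloid leukemia cells (1000 cells per well in 50 µL) over 72 h, with the whole screen done in duplicate. Viability readout relied on CellTiter-Glo luminescence measured on an EnVision reader. For each plate, linear regression mapped values between positive-control-treated cells at 0% and DMSO-treated cells at 100%.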
# [2] = tested on: Mv4-11; test: as above; settings: 10 nM; 72 h
# In short: as §1
Compound,cell viability [1] [%],cell viability [2] [%]
N#C/C(=C\c1ccc(O)c(O)c1)C(N)=S,91.3 ± 7.4,104 ± 2.4
Cc1ccccc1-n1c(Cn2cnc3c(N)ncnc32)nc2cccc(C)c2c1=O,108 ± 13,111 ± 5.5
CC(=O)OC(C)(C)/C=C/C(=O)[C@](C)(O)[C@H]1[C@H](O)C[C@@]2(C)[C@@H]3CC=C4[C@H](C[C@H](O)C(=O)C4(C)C)[C@]3(C)C(=O)C[C@]12C [Cucurbitacin B],61.7 ± 0.99,82.9 ± 4.3
COC(=O)C1(OC)CC2OC1(C)n1c3ccccc3c3c4c(c5c6ccccc6n2c5c31)C(=O)N(C)C4 (stereo unspecified),115 ± 6.2,109 ± 2
O=c1[nH]c2ccccc2n1C1CCN(Cc2ccc(-c3[nH]c4cc5ncnc5cc4nc3-c3ccccc3)cc2)CC1 [AKT inhibitor VIII],103 ± 12,103 ± 5.7
CC(C)=CCC[C@](C)(O)[C@H]1CC[C@]2(C)[C@@H]1[C@H](O)C[C@@H]1[C@@]3(C)CC[C@H](O[C@@H]4O[C@H](CO)[C@@H](O)[C@H](O)[C@H]4O)C(C)(C)[C@@H]3CC[C@]12C [Ginsenoside Rh2],116 ± 2.1,111 ± 2.3
O=C(O)c1nn(Cc2ccc(Cl)cc2Cl)c2ccccc12 [Lonidamine],123 ± 1.8,120 ± 4.8
CC(=O)N[C@H]1[C@@H](O[C@@H]2O[C@H](CC(O)[C@H]3O[C@@H](n4ccc(=O)[nH]c4=O)[C@H](O)[C@@H]3O)[C@H](O)[C@H](O)[C@H]2NC(=O)/C=C/CC(C)C)O[C@H](CO)[C@@H](N)[C@@H]1O (stereo partly specified) [Tunicamycin],105 ± 14,103 ± 3.8
COc1ccc2c(c[n+](C)c3c4cc5c(cc4ccc23)OCO5)c1OC [Chelerythrine chloride],115 ± 13,112 ± 6.5
C/C(O)=C(\C#N)C(=O)Nc1cc(Br)ccc1Br,108 ± 6.6,114 ± 7.8
COc1ccc2c(c[n+](C)c3c4cc5c(cc4ccc23)OCO5)c1OC [Chelerythrine (chloride)],106 ± 10,108 ± 1.4
Cc1ccccc1-n1c(Cn2ncc3c(N)ncnc32)nc2cccc(C)c2c1=O,117 ± 1.4,117 ± 14
COc1cc([C@@H]2c3cc4c(cc3[C@H](O)[C@H]3COC(=O)[C@@H]23)OCO4)cc(OC)c1OC [Picropodophyllin (PPP)],98.4 ± 8.1,109 ± 3.8
CC(C)(C)c1cc(C=C(C#N)C#N)cc(C(C)(C)C)c1O [Tyrphostin 9],96.2 ± 18,99.7 ± 4.1
COc1ccc(N(C(=O)Oc2c(C)cccc2C)c2ccnc(Nc3ccc(N4CCN(C)CC4)cc3)n2)c(OC)c1,94.5 ± 18,108 ± 5.2
CN[C@@H]1C[C@H]2O[C@@](C)([C@@H]1OC)n1c3ccccc3c3c4c(c5c6ccccc6n2c5c31)C(=O)NC4 [Staurosporine],11.9 ± 18,5.41 ± 3.4
O=C([O-])C(Cl)Cl.[Na+] [Sodium†Dichloroacetate],74 ± 24,110.7 ± 0.021
COC[C@H]1OC(=O)c2coc3c2[C@@]1(C)C1=C(C3=O)[C@@H]2CCC(=O)[C@@]2(C)C[C@H]1OC(C)=O [Wortmannin],114 ± 9,110.22 ± 0.09
